Results published in PubChem BioAssay AID588398 (Broad Institute, 2011).
Out of some 1,200 compounds screened, about 110 (9.2%) were called active. About 8% were inconclusive and are not listed. A selection follows. Entries with a potency or affinity are not part of this list. Unmarked numbers belong to inactive results.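 How the source made its calls: active means pathway reporter half-maximal dose under half the control reporter's, or control reporter unaffected while pathway reporter is inhibited; inconclusive means either signal flat at 30 to 70% inhibition or poorly fitted; inactive means the rest.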

Test: TES1-eGFP NF-kB reporter inhibition versus Tet-On dsRED, dose response, selectivity assay for LMP1 NF-kB inhibitor project, imaging, HEK293T, dual-color eGFP/dsRED, cherry-picks (AID 588398);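 further: 0% = median of neutral control wells and -100% = median of MG132 positive control wells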
Conditions: 48 h; HEK293T Tet-On dsRED counter-screen channel, at 19.5 µM (top of the series); activity change, negative = inhibition: at the top concentration

Compound	activity change, negative = inhibition [%]
CC1Cc2ccccc2N1c1ncnc(N)c1[N+](=O)[O-] (centres undefined)	-96.5
CCCn1c(C)cc(C(=O)CN2C(=O)c3ccccc3S2(=O)=O)c1C	-3.28
COc1cccc(/C=N/Nc2nccnc2Cl)c1O	-97.3
COc1ccc(/C=C2\N=C(C)OC2=O)cc1[N+](=O)[O-]	2.7
CCN1CCN(Cc2ccc(NC(=O)c3ccc(C)c(NC(=O)c4cccc(-c5cn[nH]c(=O)c5)c4)c3)cc2C(F)(F)F)CC1	-27.1
Cc1cc(N)nc(=O)n1C1CC(O)C(CO)O1 (centres undefined)	3.25
N/C(=N\OC(=O)c1cccc(Br)c1)c1ccccn1	32.5
COc1cc(C=C2CCCC(=Cc3ccc(OCC4CO4)c(OC)c3)C2=O)ccc1OCC1CO1 (centres undefined)	-100
CS(=O)(=O)Nc1ccc(C2=NN(S(C)(=O)=O)C(c3ccccc3)C2)cc1 (centres undefined)	-21
CCSc1nnc(NC(=O)CCn2c(=O)oc3ccccc32)s1	0.664
c1nc(NCc2ccc3c(c2)OCO3)c2cc(-c3ccoc3)ccc2n1	-90.8
COc1ccc(N2C3=[N+](CC2(C)O)c2ccccc2CC3)cc1 (centres undefined)	6.25
c1ccc(-n2nnc3c(N4CCOCC4)ncnc32)cc1	-0.029
O=C(NCc1ccco1)C1CC(=O)N(c2cccc(Cl)c2)C1 (centres undefined)	-7.25
COCCn1c(SCC(=O)NCc2ccco2)nnc1-c1c[nH]c2ccccc12	-19.9
O=C1CCC(C(=O)N2CCCCCC2)CN1CCc1ccc(Cl)cc1 (centres undefined)	20.9
COc1ccc(NC(=O)/C(C#N)=C/c2cc(C)n(-c3ccc(N4CCOCC4)c([N+](=O)[O-])c3)c2C)cc1	-16.2
CCOC(=O)c1nc(NCc2ccccc2F)c2ccccc2n1	-11.5
CCOC(=O)c1cc(-c2ccccc2)n(CC(=O)Nc2cccc(OC)c2)c1C	1.88
COc1cc(/C=N/NC(=O)c2cc(C34CC5CC(CC(C5)C3)C4)[nH]n2)ccc1O	125
COc1cc(/C=C2\SC(=S)N(NC(=O)c3ccncc3)C2=O)ccc1O	19
CCOC(=O)c1cn2nc(N3CCCC3)ccc2n1	-6.07
COc1ccc2[nH]c(-c3ccc(C)cc3)cc(=O)c2c1	61
Cc1ccc(C(=O)Nc2nnc(SCC(=O)N3CCCc4ccccc43)s2)cc1	-2.69
O=C(C1CC1)N1N=C(c2ccc(Br)cc2)CC1(O)C(F)(F)F (centres undefined)	-8.66
COc1ccccc1OCc1ccc(C(=O)c2ccccc2)cc1	3.8
COc1ccccc1C(=O)Nc1c[nH]c(=O)[nH]c1=O	18.2

Compound	activity change, negative = inhibition [%]
COc1ccc(-c2csc(Nc3cccc(C)n3)n2)cc1OC	-8.07
CS(=O)(=O)c1ccc(Sc2nc3ccccc3s2)c([N+](=O)[O-])c1	-78.6
O=C(Nc1ncc(Br)s1)C(Cc1ccccc1)n1cccc1 (centres undefined)	2.81
CCOc1ccccc1C(=O)NC1CC2CCCC(C1)N2Cc1nnnn1Cc1ccco1 (centres undefined)	-15
O=c1cc(C2CCCCC2)[nH]c(=O)[nH]1	13.5
Cc1ccc(-c2nc3cccnc3o2)cc1NC(=O)COc1ccc(C(C)(C)C)cc1	1.26
CNC(=S)N1N=C(c2cccs2)CC1c1ccc(F)cc1 (centres undefined)	2.39
S=C(N/N=C/c1ccc2ncccc2c1)Nc1cccnc1	-20.2
Oc1ccc(C=NNC(=S)Nc2ccccc2)nc1	-90.2
Cn1cc(S(=O)(=O)N2CCN(C(=O)c3ccco3)CC2)c(=O)n(C)c1=O	18.5
Cn1cccc1C(=O)OCC(=O)Nc1ccc2c(c1)OCO2	2.59
Cc1cc(C)nc(SCC(=O)OCN2C(=O)c3ccccc3C2=O)n1	8.4
O=C(Nc1ccc(N2CCOCC2)cc1)c1cnccn1	-6.17
Cc1ccccc1C(=O)N1CCN(c2ccc(NC(=O)c3ccco3)cc2Cl)CC1	-42.5
O=C(CCCOc1ccccc1)N1CCN(c2ccccc2)CC1	11.3
N#CC(C#N)c1ccnc2ccccc12	-82.8
COc1ccc(NC(=O)C[C@H]2C(=O)N(CCc3ccccc3)C[C@@H]2c2ccc(OC)cc2)cc1	-4.86
COc1cc(OC)cc(-c2c(C#Cc3ccsc3)c3cc(-c4cc(OC)c(OC)c(OC)c4)ccc3n2C)c1	23.9
COc1cccc(N=Nc2ccc(O)c3ncccc23)c1	67.8
COc1cccc(C2Nc3ccc4ccccc4c3C3=C2C(=O)CC(C)(C)C3)c1OCC(=O)O (centres undefined)	-6.54
COc1ccc(-n2c(C)c([N+](=O)[O-])c3ccc(O)c(CN(C)C)c32)cc1	-87.1
COc1ccc(/C=C2\SC(=O)N(CCCC(=O)Nc3ccc(C(=O)O)cc3)C2=O)cc1	9.66
Cc1ccc(C(=O)Nc2ccc3c(c2)OCCO3)cc1	-12.8
O=C(Nc1ccc2c(c1)OCCO2)c1ccccn1	-10.5
Cc1ccc(C(=O)Nc2ccc3c(c2)OCCO3)c(Cl)c1	0.084
CCc1nc(SCC(=O)c2ccc3c(c2)OCCO3)c2ccccc2n1	18.3
O=C(CCCN1C(=O)[C@H]2CC=CC[C@H]2C1=O)NCc1nc(-c2ccc(Cl)cc2)no1	17.4
